Among the data in the supplement of paper PMC6555819 are PBM binding z-score values, retold here.

Holding throughout (test): PBM binding z-score (relative to random genomic background probes); higher = stronger binding; sequences stand for … in GC…GCGATTGACAGCGTAGAATGAAGG
The test system of assay [1] is FXR:RXRa (NR concentration 270 nM, RXRa partner concentration 90 nM). In outline:
(§1)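 Binding buffer was PBS pH 7.4 with 2% milk, 0.02% Triton X-100, 1 mM DTT, 0.2 mg/mL BSA and 0.4 mg/ml salmon testes DNA. In it, ligand-free nuclear receptor dimers were incubated 1 h on custom Agilent 4×180K protein-binding microarrays carrying double-stranded probes. Antibodies against each partner (one per run) detected binding, and z-scores were calculated against random background probes after regression normalization of scanned fluorescence.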

Assay [2] deals with LXRa:RXRa (NR concentration 270 nM, RXRa partner concentration 90 nM). Put shortly:
as §1

In assay [3] the test system is LXRa homodimer (NR concentration 270 nM). In outline:
as §1

The subject of assay [4] is LXRb:RXRa (NR concentration 270 nM, RXRa partner concentration 90 nM). In outline:
as §1

The test system of assay [5] is LXRb homodimer (NR concentration 270 nM). Put shortly: as §1
The test system of assay [6] is PPARa:RXRa (NR concentration 270 nM, RXRa partner concentration 90 nM). Put shortly:
as §1

The subject of assay [7] is PPARg:RXRa (NR concentration 180 nM, RXRa partner concentration 90 nM). In outline:
as §1

Assay [8] concerns PPARg:RXRa 270nM:90nM, anti-RXR (NR concentration 270 nM, RXRa partner concentration 90 nM). Put shortly: as §1
Assay [9] deals with PPARg:RXRa 30nM:10nM, anti-RXR (NR concentration 30 nM, RXRa partner concentration 10 nM). In outline:
as §1

Assay [10] deals with PPARg:RXRa 90nM:30nM, anti-RXR (NR concentration 90 nM, RXRa partner concentration 30 nM). In outline: as §1
Assay [11] relates to PPARg:RXRa DBDmut IVT, anti-RXR (DBD mutation: RXRa K156A/R161A, NR concentration 270 nM, RXRa partner concentration 90 nM). Put shortly: as §1
Assay [12] deals with PPARg:RXRa IVT, anti-PPARg (NR concentration 270 nM, RXRa partner concentration 90 nM). In outline: as §1
In assay [13] the test system is PPARg DBDmut:RXRa IVT, anti-PPARg (DBD mutation: PPARg1 K132A/R137A, NR concentration 270 nM, RXRa partner concentration 90 nM). Put shortly: as §1
The test system of assay [14] is PPARg DBDmut IVT, anti-PPARg (DBD mutation: PPARg1 K132A/R137A, NR concentration 270 nM). In outline:
as §1

In assay [15] the test system is PPARg homodimer (NR concentration 180 nM). Put shortly: as §1
Assay [16] concerns PXR:RXRa (NR concentration 270 nM, RXRa partner concentration 90 nM). In outline: as §1
For assay [17], the system named is PXR homodimer (NR concentration 270 nM). Put shortly: as §1
The test system of assay [18] is RARa:RXR (NR concentration 270 nM, RXRa partner concentration 90 nM). In outline: as §1
In assay [19] the test system is RARa homodimer (NR concentration 270 nM). Put shortly: as §1
Assay [20] relates to RARb:RXRa (NR concentration 270 nM, RXRa partner concentration 90 nM). In outline:
as §1

As for ATCGAAAGGTCGACGAGGTGAGTATGCACCGTTT, the PBM binding z-score in [1] was 4.61; in assay [2], 3.13; in [3], -0.377; in [4], 2.5; in [5], 0.258; in assay [6] it was 4.53. For the same sequence, the PBM binding z-score worked out at 2.51 in assay [7]; 3.05 in assay [8]; 0.831 in assay [9]; 1.92 in assay [10]; 0.283 in assay [11]; 1.96 in assay [12]. Moreover, the PBM binding z-score in [13] is 0.899; in assay [14] it was 0.519; in assay [15], 1.67; in assay [16], 2.99; in assay [17] it was 0.682; in assay [18] it was 3.5. Besides, the PBM binding z-score in [19] was determined as 0.243; in assay [20] it was 3.99.
As for AGTCAAAATTCACTAGGTAACGTAAGATTCAGCT, the PBM binding z-score in [1] was 0.492; in [2] it was 0.568; in assay [3], 0.177; in [4], 0.0874; in assay [5] it was 0.267; in [6] it was 0.989. Further, the PBM binding z-score in assay [7] was found to be 0.791; in assay [8] it was 0.81; in [9], 0.61; in assay [10], 1.03; in assay [11], 1.45; in assay [12] it was 2.58. Also, the PBM binding z-score in assay [13] worked out at 1.21; in [14] it was 0.716; in assay [15] it was 1.09; in [16] it was 0.12; in [17], 0.568; in [18], 1.48. In addition, the PBM binding z-score is 1.44 in assay [19] and 0.258 in assay [20].
As for CCGACTGGGGCAAAGGTTACCATGCTCAGTACGA, the PBM binding z-score is 1.68 in assay [1]; 1.51 in [2]; -0.384 in [3]; 1.97 in [4]; -0.983 in assay [5]; 5.76 in assay [6]. Besides, the PBM binding z-score in assay [7] came to 11; in [8] it was 9.85; in assay [9], 11.5; in assay [10], 11.4; in assay [11] it was 4.91; in [12], 6.34. For the same sequence, the PBM binding z-score in assay [13] was 0.168; in [14] it was -0.503; in assay [15], 1.36; in assay [16], 2.28; in [17], -0.702; in assay [18] it was 4.09. Moreover, the PBM binding z-score is -0.847 in assay [19] and 2.63 in [20].
Regarding AGCGAAAGGTCGAAGGTGAGTATACCCACCCGAA, the PBM binding z-score in assay [1] is 4.1; in [2], 3.39; in [3] it was -0.15; in assay [4] it was 2.68; in assay [5], -0.267; in [6], 4.61. The PBM binding z-score in assay [7] is 4.72; in assay [8] it was 5.09; in assay [9] it was 2.12; in assay [10], 4.25; in [11], 0.0438; in assay [12] it was 2.06. Moreover, the PBM binding z-score was 0.39 in assay [13]; -0.438 in assay [14]; 1.16 in [15]; 2.97 in assay [16]; -0.17 in [17]; 4.28 in assay [18]. In addition, the PBM binding z-score was found to be 0.406 in [19] and 3.6 in [20].
Consider AGTAGCAGGCCAAGGGTCACTCAAGATTAGTCCG, for which the PBM binding z-score is 2.36 in [1]; 2.53 in assay [2]; 0.22 in assay [3]; 2.8 in assay [4]; -0.43 in assay [5]; 4.63 in [6]. The PBM binding z-score in assay [7] was 7.54; in [8], 7.15; in assay [9], 6.3; in assay [10], 7.51; in assay [11], 0.462; in [12], 3.88. Moreover, the PBM binding z-score is -0.464 in [13]; -0.976 in assay [14]; 1.7 in assay [15]; 3.19 in assay [16]; -0.0466 in assay [17]; 4.3 in [18]. In addition, the values for the PBM binding z-score in assay [19] and in assay [20] were 0.186 and 3.65, respectively.
Consider TATCCTAGGTCAGATCGGGCCAGTATACGCTATA, for which the PBM binding z-score in assay [1] worked out at 2.81; in [2] it was 3.67; in [3], 2.41; in [4], 2.2; in [5], 1.81; in assay [6] it was 2.49. Besides, the PBM binding z-score is 1.46 in [7]; 2.04 in assay [8]; 0.691 in assay [9]; 1.56 in assay [10]; 2.51 in [11]; 3.41 in assay [12]. Further, the PBM binding z-score in assay [13] was 1.32; in assay [14], 1.4; in assay [15] it was 1.11; in assay [16] it was 1.82; in assay [17], 0.14; in assay [18] it was 1.8. Further, the PBM binding z-score in assay [19] is 0.0561; in assay [20], 3.33.
Take ATCGAAAGGTCGAGGAGGTGAGTATACACCGTTT: the PBM binding z-score in [1] is 4.46; in assay [2], 3.42; in [3] it was -0.194; in [4] it was 2.55; in assay [5], 0.629; in assay [6], 4.26. Also, the PBM binding z-score in assay [7] is 2.8; in assay [8], 3.19; in [9], 0.595; in assay [10], 2.06; in assay [11], 0.255; in assay [12], 1.9. Moreover, the PBM binding z-score was 1.49 in assay [13]; 0.557 in assay [14]; 1.47 in assay [15]; 2.86 in [16]; 0.184 in assay [17]; 3.41 in [18]. The PBM binding z-score in [19] was 0.666; in [20], 3.94.
